High-throughput results (PubChem BioAssay)
HEK cytotox – kills HEK 293 cells; HEK 293 viability, ATP luminescence (CellTiter-Glo), 48-72 h; Potency, µM (titrated, usually from 115 µM), actives largely listed as inhibitors; 6.6% of 94,000 active; also: nearly all actives have a fitted effect of over 60% in size
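Read-out: CellTiter-Glo ATP luminescence. Cells: HEK 293, 250 cells/well. Exposure: 48 or 72 hr, 37 degree Celsius.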
hNpr1 antagonist – blocks ANP-stimulated signaling of human Npr1 receptor; P16066; HEK293 hNpr1 GloSensor cGMP, ANP-stimulated luminescence; Potency, µM (doses to about 46.3 µM), usual class: inhibitors; 1.6% of 76,000 active; AID 1347048; calls by dose curve; also: nearly all actives have a fitted effect of over 60% in size
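Compound pre-incubated 30 min at room temperature on GloSensor-loaded HEK293 cells stably carrying hNpr1 and the pGS-40F cGMP biosensor. Stimulation uses hNppA at 0.1 nM final; luminescence is taken at baseline and 20 min post-agonist.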
NIH3T3 tox – cytotoxic compounds in NIH 3T3 cells. NIH 3T3 viability, CellTiter-Glo ATP luminescence, 48-72 h. 4.3% of 94,000 active. Potency, µM (titrated, usually from 96.7 µM), usual class: inhibitors. AID 1345082; also: nearly all actives have a fitted effect of over 55% in size
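Luminescent ATP readout (CellTiter-Glo, 10 min RT) after 48 or 72 hr compound exposure of NIH 3T3 cells seeded at 400 cells/well in 1536-well format; quantitative HTS.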
Luciferase inh – Photinus pyralis luciferase inhibition. 2.5% of 76,000 active. purified P. pyralis luciferase, luminescence, biochemical. Potency, µM (doses to about 115 µM), actives largely listed as inhibitors. P08659; also: nearly all actives have a fitted effect of over 65% in size
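Biochemical qHTS: compound (6-point titration) added to 10uM D-luciferin plus 10uM ATP in Tris acetate pH 7.5 buffer with Mg, Tween-20 and BSA, then purified enzyme at 10nM; light output imaged.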
Numbers stand for hits; 0 = inactive; ? = inconclusive; - = no result shown; ! = not active in a repeat. A selection: hits, their analogues and other compounds. The true share with any hit is near 11%. Unless noted, calls follow the shape of the dose curve; as a rule, active = well fitted curve in the direction sought with a large enough effect; inconclusive = small, poorly fitted or top-dose-only effect, or another doubt; inactive = no such curve, though single readings can be large; an effect the other way counts as inactive or inconclusive.

SMILES	HEK cytotox	hNpr1 antagonist	NIH3T3 tox	Luciferase inh
COc1ccc(CNC(=O)Cn2cccc2-c2nc(-c3ccc4c(c3)OCO4)no2)cc1OC	0	0	0	0
Cc1ccc(C(=O)NC2CCN(c3nccc(Nc4ccccc4F)n3)CC2)cc1	22.4µM	-	?	-
O=C(C1CCCC1)N1CC2(CCCN(Cc3c[nH]c4ccccc34)C2)Cc2ccccc21 (stereo not drawn)	22µM	-	25µM	-
CCN(CC)C(=O)CCC1CCN(c2cc(NC3CC3)ncn2)CC1	0	?	0	0
Fc1cccc(CN2CCNc3cnc(OCc4cccnc4)cc3C2)c1	?	0	?	0
COc1ccc(-c2cc(C(=O)NCc3cc(C)on3)c3c(c2)N(C)CCO3)cn1	?	0	?	0
Nc1n[nH]c(CNc2cc(-c3ccc(F)cc3)nc3ccnn23)n1	0	0	0	0
COc1cccc(-c2ccc(C(=O)N3CCC(N[S+](=O)([O-])c4cccs4)CC3)cc2)c1	17.8µM	-	15.8µM	-
COc1ccc(-c2noc([C@@H]3C[C@H](NCc4ccc(N(C)C)cc4)CN3C)n2)cc1	35µM	0	50µM	63µM
COc1cccc(C(=O)NC2CCCN(c3cc(-c4ccc(F)cc4)[nH]n3)C2)c1 (stereo not drawn)	?	0	44.7µM	?
COc1ccc(-c2cn3c(n2)N(C(=O)c2cccs2)CCC3)cc1	?	0	0	35.5µM
c1ccc(-c2ccc(CN3CCCC3)cc2)c(CN2CCOCC2)c1	0	0	0	0
C=CCNC(=O)N1CC[C@H]2CC(=O)N([C@H](C(N)=O)C(C)C)CC[C@H]2C1	0	0	0	0
COc1ccc(-c2noc(-c3cccn3CC(=O)Nc3ccc(NC(C)=O)cc3)n2)cc1F	0	0	0	0
Cc1cccc(-c2cccc(CN3CCC(N[S+](=O)([O-])c4cccc(C(F)(F)F)c4)CC3)c2)c1	?	-	11.2µM	-
COc1ccc(CC(=O)N(C)Cc2ccc(F)cc2)cc1	?	0	0	0
CC(C)C[C@@H]1N[C@H](C(=O)O)Cc2cn(Cc3ccncc3)c3cccc1c23	0	0	0	0
Cc1cccc(OCC(=O)N2CCC(c3n[nH]c(=O)n3Cc3ccc(F)cc3)CC2)c1	0	0	20µM	0
CN(Cc1cccnc1)c1nc2c(c(=O)[nH]1)CCN(Cc1ccc(F)cc1F)CC2	?	0	?	0
Cc1ccc(CN2CCCC(c3nc(-c4cccnc4)no3)CCNC(=O)CC2)s1 (stereo not drawn)	89.1µM	0	?	0
Cc1ccc(Nc2ccnc(N3CCC(N[S+](=O)([O-])c4ccc(C)cc4)CC3)n2)cc1	?	-	31.6µM	-
COc1ccc(C(=O)N[C@H]2CC[C@]3(C)CCC([C@H](C)C(=O)NCc4ccccc4)[C@H](O)[C@H]3[C@@H]2C)cc1 (stereo partly drawn)	?	0	?	0
COc1ccc2nc(C[C@@H]3C[C@@H](C(C)C)[C@H](CNCc4ccc(NC(C)=O)cc4)C=C3C)[nH]c2c1	?	0	40µM	0
COc1ccccc1-c1cc2c(ccn2C)c(C(=O)NCC2CCN(C)C(=O)C2)n1 (stereo not drawn)	0	0	79µM	0
CN1CCC(N2C[C@H](O)C[C@H]2c2nc(CS(=O)(=O)c3ccc(F)cc3)no2)CC1	0	0	0	0
SMILES	HEK cytotox	hNpr1 antagonist	NIH3T3 tox	Luciferase inh
O=c1n(-c2ccc(F)cc2F)nc2n1CCN(Cc1ccc(C(F)(F)F)cc1)C2	79.4µM	?	0	0
O=C(NCc1ccccc1)c1cnc2n1CCN(Cc1ccccc1F)CC2	28.2µM	0	?	0
COc1ccccc1N1CCN([C@H]2[C@@H]3OC[C@@H](O3)[C@@H](NCc3ccccc3O)[C@@H]2O)CC1	0	0	0	0
O=C(Cc1cccs1)Nc1ccc2c(N3CCCCC3)ncnc2c1	?	?	?	0
O=C(Nc1cccnc1)N1CC2ON=C(C(=O)N3CCN(c4ncccn4)CC3)C2C1 (stereo not drawn)	0	-	0	-
CN1C(=O)[C@@H]2C[C@@H](O)CN2C2(CN(C3CCCCC3)C2)C1=O	0	0	0	0
CC(C)(O)CCc1cccc(C(=O)NCCCc2ccccn2)c1	0	0	0	?
O=C(N[C@H]1C[C@H]2C(=O)NC[C@@H](CCC(=O)N3CCCC3)N2C1)c1cccs1	0	0	0	0
CCOc1ccccc1CNC(=O)c1cc2n(n1)CC(c1ccc(Cl)cc1)OC2 (stereo not drawn)	25µM	0	?	0
Cc1ccc(C)c(-n2nc(-c3c(C)nc4scc(CC(=O)NCc5ccco5)n4c3=O)cc2C)c1	35.5µM	0	?	0
O=C(Nc1cccc(Cl)c1)C1CCCN(Cc2cccc(-c3cccs3)c2)C1 (stereo not drawn)	39.8µM	-	?	-
Cc1cc(Cl)ccc1OCC(=O)N1CCC(c2n[nH]c(=O)n2-c2ccccc2)CC1	?	0	40µM	0
COCCN[C@H]1C[C@@H]2c3[nH]c4ccccc4c3C[C@@H](C(=O)OC)N2[C@H](c2ccccc2)C1	40µM	0	35µM	0
CCOCc1nc(C2CCCN(C(=O)c3cccc(OC)c3)C2)no1 (stereo not drawn)	0	0	0	0
c1nc(-c2cc(NC3CCNCC3)nc3[nH]ccc23)c2sccc2n1	?	0	?	0
CN(Cc1cnn(C)c1)c1ccc(-c2nc(COc3ccccc3)no2)cn1	0	0	0	0
Cc1ccc(-c2noc([C@@H]3C[C@H](NC(=O)Nc4cccc(F)c4)CN3C)n2)cc1	63.1µM	?	?	63.1µM
O=C(CC[C@@H]1CNC(=O)[C@@H]2C[C@H](NC(=O)Nc3ccc(F)cc3F)CN12)NC1CC1	0	0	0	0
Cc1ccsc1[C@@H]1CCN(Cc2ccc(-c3ccn[nH]3)o2)C[C@H]1O	0	0	0	0
Cc1ccc(-c2ccc(C(=O)NCCCn3ccnc3C(C)C)cn2)cc1C	40µM	0	?	?
COc1ccc(CC(=O)N2CCN(c3nccc(Nc4ccc(OC)cc4)n3)CC2)cc1	?	-	0	-
Cc1ccc(-n2c(C3CCN(C(=O)COc4ccc(Cl)cc4C)CC3)n[nH]c2=O)cc1	?	0	0	0
O=C(NCc1ccc(C(F)(F)F)cc1)C1CCCN(Cc2cccc(-c3cccs3)c2)C1 (stereo not drawn)	?	-	11.2µM	-
CN1CCN(c2ccc(-c3nccc4c(=O)cc(N(C)c5ccccc5)oc34)cn2)CC1	?	0	?	?
Cn1c(CO[C@H]2CN(S(=O)(=O)Cc3ccccc3)C[C@H]2F)nc2ccccc21	?	0	0	0
SMILES	HEK cytotox	hNpr1 antagonist	NIH3T3 tox	Luciferase inh
O=C(NCCN[S+](=O)([O-])c1cccc(C(F)(F)F)c1)c1cccc(-c2ccsc2)c1	?	-	40µM	-
COc1ccc(CNC(=O)C2CCN(C(=O)c3nnn4c3COC(c3ccc(C)cc3)C4)CC2)cc1 (stereo not drawn)	0	0	0	0
Cc1ccc(-n2cc(CN3CCN4CCCC4C3)c(-c3cccc(C)c3)n2)cc1 (stereo not drawn)	28µM	0	25µM	?
COCCCNC(=O)c1cn2cc(-c3cccc(OC)c3)sc2n1	79µM	-	?	-
COc1ccc(NC(=O)O[C@@H]2CC[C@]3(C)C(CC[C@@H](O)[C@H]3CC(=O)NCc3ccc4c(c3)OCO4)[C@]2(C)CO)cc1 (stereo partly drawn)	?	0	45µM	0
O=C(NC1CCCc2c1[nH]c1ccc(Cl)cc21)c1ccco1 (stereo not drawn)	0	0	?	0
COc1ccccc1Oc1ncccc1CNC(=O)c1ccccc1SC	?	0	0	31.6µM
O=C(O)c1ccc(CN2CC[C@@H](c3ccc4ccccc4c3)[C@H](O)C2)cc1	0	0	0	0
